# Assay outcomes as filed in PubChem BioAssay.
# Sampled rows, rich in hits. Any-hit rate of the full collection: about 22%.
# CYP2C9 act – human CYP2C9 activators, primary screen, biochemical, luminescence; recombinant CYP2C9, luciferin-H conversion; active compounds read high; factor 1 = untreated enzyme, 0 = blocked; activation factor at 5 µM; 1.4% of 96,000 active; AID 1024, 2008;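 active = activation factor of 2 or more for CYP2C9 at a 5 µM dose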;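 also: 0 = sulfaphenazole-blocked wells and 1 = vehicle-only wells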
# Target sequence (P11712 whole entry, looked up): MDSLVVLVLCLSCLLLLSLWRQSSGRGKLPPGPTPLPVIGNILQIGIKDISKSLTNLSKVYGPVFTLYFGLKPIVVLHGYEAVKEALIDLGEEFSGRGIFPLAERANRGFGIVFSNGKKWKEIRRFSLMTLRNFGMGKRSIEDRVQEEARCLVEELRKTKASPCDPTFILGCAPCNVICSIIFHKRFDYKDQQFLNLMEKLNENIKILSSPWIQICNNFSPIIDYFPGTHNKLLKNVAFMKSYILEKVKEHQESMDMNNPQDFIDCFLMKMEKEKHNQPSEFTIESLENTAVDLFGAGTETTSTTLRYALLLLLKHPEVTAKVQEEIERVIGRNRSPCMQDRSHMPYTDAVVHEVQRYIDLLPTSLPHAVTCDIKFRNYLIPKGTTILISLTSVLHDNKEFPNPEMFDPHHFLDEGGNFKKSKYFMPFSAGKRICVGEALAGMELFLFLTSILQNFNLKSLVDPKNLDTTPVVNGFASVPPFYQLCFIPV
# Measles CPE – compounds protecting cells from measles virus cytopathic effect, primary screen, measles RdRp inhibitor project, single point, MLSMR library, absorbance. Measles virus-infected cells, CPE protection. 1.5% of 140,000 active. AID 841, 2007. protection (pct of control), % at 4 µM; in the data active = protection mostly above about 24%, no sharp cut-off; inactive = mostly below about 26%
# CYP2C19 inhib – blockers of cytochrome P450 2C19 activity – biochemical, luminescence, ADME assay, primary screen; P33261; CYP2C19 Supersomes, luciferin-H EGE luminescence, 30 min; inhibition, % at 5 µM; 21% of 96,000 active; AID 778, 2007;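 active = CYP2C19 inhibition above a set limit at 5 µM in the primary screen, cut at about 50% in these data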;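 also: plate controls were negative control wells for no effect and 2.5 mM tranylcypromine positive control for full effect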
# CYP2C9 inhib – blockers of cytochrome P450 2C9 activity – biochemical, luminescence, ADME assay, primary screen. P11712. inhibition, % at 5 µM. AID 777, 2007. 20% of 96,000 active. CYP2C9 Supersomes, luciferin-H conversion;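 active = blocking of liver enzyme CYP2C9 beyond about 50% at 5 µM, limit read from the data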
# CYP2C19 act – human CYP2C19 activators, primary screen, biochemical, luminescence | Cytochrome P450 2C19 (Homo sapiens), P33261 | recombinant CYP2C19, luciferin-H EGE luminescence; active compounds read high; 0 = fully inhibited enzyme, 1 = untreated enzyme | activation factor at 5 µM | 96,000 tested, under 10 active | AID 1025, 2008;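 active = activation factor of at least 2 at 5 µM in the primary screen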;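 also: 0 = wells with 2.5 mM tranylcypromine and 1 = vehicle-only wells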
# * = called active by the depositor; . = no result given.
SMILES,CYP2C9 act,Measles CPE,CYP2C19 inhib,CYP2C9 inhib,CYP2C19 act
COc1ccc(-c2noc(CSc3nc(N)c(-c4ccccc4)c(=O)[nH]3)n2)cc1,0.3,20,76*,70*,0.2
Cc1ccccc1OCCC(=O)Nc1ccc(F)c(Cl)c1,.,6,.,.,.
CCCOc1ccc(C(=O)N2CCCc3ccccc32)cc1,0.3,1,93*,69*,0.1
CC(C)Cc1cc(C(=O)Nc2cc(C(F)(F)F)ccc2Cl)no1,2.7*,1,10,-170,0.9
CC1CCCCN1C(=O)c1cc(-c2ccc(Cl)c(Cl)c2)on1 (stereo not drawn),0.9,46*,-3,9,1
Cc1[nH]c2ccccc2c1/C=C/c1nc2ccccc2c(=O)n1-c1cccc([N+](=O)[O-])c1,.,12,.,.,.
Cn1c(C(C#N)/C(=N\S(=O)(=O)c2cccs2)c2ccccc2)nc2ccccc21 (stereo not drawn),0.7,19,2,28,1
CC(=O)C1=C(C)NC(SCC(=O)c2ccc(F)cc2)=C(C#N)C1c1ccco1 (stereo not drawn),0.2,6,98*,80*,0
Oc1sc(C=Nc2ccccc2)c2ccccc12,0.9,13,44,7,0.6
CS(=O)(=O)N1CCC(C(=O)Nc2ccc(Cl)c(C(F)(F)F)c2)CC1,0.7,0,34,33,0.7
Cc1nc([N+](=O)[O-])cn1CC(=O)NCCCO,.,9,.,.,.
Cc1ccc(OCCn2c(C)c(/C=N/n3cnnc3)c3ccccc32)cc1,0.1,8,86*,89*,0.1
CCN(CC)CCNC(=O)C(=O)NCC1OCCN1S(=O)(=O)c1ccc([N+](=O)[O-])cc1 (stereo not drawn),.,4,.,.,.
COCCN1C(=O)c2oc3ccccc3c(=O)c2C1c1ccc(OC)c(OC)c1 (stereo not drawn),.,5,.,.,.
O=S(=O)(c1ccc(OCC(O)CN2CCN(c3ccccc3)CC2)cc1)N1CCOCC1 (stereo not drawn),0.7,7,64*,34,0.4
COC(=O)c1ccc(NC(=O)CNS(=O)(=O)c2cccs2)cc1,0.6,5,65*,37,0.3
CC1=C(C(=O)OCC2CCCO2)C(c2cccc(C(F)(F)F)c2)C2=C(CC(c3ccco3)CC2=O)N1 (stereo not drawn),0.1,3,94*,88*,0.1
COc1ccc(N2CCN(c3nc4ccccc4nc3NS(=O)(=O)c3ccccc3)CC2)cc1,0,1,53*,98*,0.5
COc1ccc2[nH]c3c(c2c1)CCn1c-3nc2ccccc2c1=O,0.6,13,75*,42,0.3
CCOC(=O)c1ccc(NC(=O)CCS(=O)(=O)c2ccc(Br)s2)cc1,0.5,0,29,51*,0.7
COCc1nc2ccccc2n1Cc1ccccc1,0.7,15,79*,32,0.2
COc1cccc(C2=NOC(C(=O)Nc3ccccc3SC)C2)c1 (stereo not drawn),2.5*,28,63*,-147,0.4
O=C(c1cccs1)N1CCC(Cc2ccccc2)CC1,.,8,.,.,.
CCn1c(SCC(=O)c2cccs2)nnc1-c1ccco1,0.9,10,76*,13,0.2
Cc1cc(C)c(S(=O)(=O)c2ccccc2C)c(Oc2ccccc2)n1,0.4,2,69*,56*,0.3
SMILES,CYP2C9 act,Measles CPE,CYP2C19 inhib,CYP2C9 inhib,CYP2C19 act
CCOC(=O)c1cccc(Nc2nc(-c3cccnc3)nc3ccccc23)c1,0.1,29*,74*,88*,0.3
CCc1ccc(Nc2cc(C(=O)NCCCN3CCOCC3)c3ccccc3n2)cc1,0.8,26,6,19,0.9
O=C(CN1C(=O)CSC1=O)Nc1ccc2c(c1)OCCO2,1,3,-6,2,1.1
CCn1c(C(=O)N2CCC(C(=O)NCc3cccs3)CC2)cc2sccc21,1.2,6,25,-21,0.8
CCOC(=O)C1=C(C)NC(=O)NC1c1ccc(OCC(=O)N2CCCCC2)cc1 (stereo not drawn),0.8,20,5,21,1
O=C(CN1C(=O)c2ccccc2C1=O)N1CCN(c2ccccn2)CC1,1,0,2,-1,1
O=C(NCc1ccco1)c1cc2nc(-c3cccs3)cc(C(F)(F)F)n2n1,0.4,5,31,56*,0.7
N#Cc1nc(-c2ccccc2Cl)oc1N1CCCCC1,0.2,3,86*,81*,0.1
Cn1nnc2cc(C(=O)NC3CC3)ccc21,1.4,5,-23,-42,1.2
CCOc1ccc(N/C(SC)=C(/C#N)C(N)=O)cc1,1,6,34,0,0.7
O=C1C2C3C=CC(C3)C2C(=O)N1c1ccc(Cc2ccncc2)cc1 (stereo not drawn),0.2,7,71*,80*,0.3
CC12CCC(C(=O)NCC3CCCO3)(OC1=O)C2(C)C (stereo not drawn),1,6,-8,-4,1.1
CC(C)C12CN3CC(C(C)C)(CN(C1)C31C(=O)Nc3ccccc31)C2=O (stereo not drawn),1.1,16,-16,-14,1.2
O=C(CSCc1ccc(Br)cc1)N=Nc1c(O)[nH]c2ccccc12,.,2,.,.,.
Nc1c2c(nc3ccccc13)CCC2,.,46,.,.,.
CCn1c(COc2ccc(=O)n(-c3ccccc3)n2)nnc1SCc1ccccc1,0.9,9,27,8,0.7
COc1ccc(C(=O)Nc2cc(OC)ccc2OC)cc1,1.2,3,71*,-20,0.3
CC(=O)N(/N=C1\Sc2ccccc2C1=O)c1ccccc1,0.4,7,50*,63*,0.5
C=CCn1c(SCC(=O)C(C)(C)C)nnc1-c1ccccn1,.,10,.,.,.
COc1ccc(S(=O)(=O)N(C)C)cc1NS(=O)(=O)c1ccc(F)c(F)c1F,.,4,.,.,.
CCN(CC)S(=O)(=O)c1cccc(C(=O)N2CC(O)CC2C(=O)OC)c1 (stereo not drawn),1,13,-5,2,1
CCn1c(-c2ccccc2Cl)nn(CC(=O)Nc2ccccc2C)c1=S,1,16,51*,-1,0.5
Nc1nn(-c2ccccc2)c(N)c1N=Nc1ccccc1F,.,11,.,.,.
COc1cc(C=O)c(Br)cc1OCc1ccc(C)cc1,0.9,4,40,15,0.6
